Results reported in PubChem BioAssay (NCATS).
Where “and” joins values, the source holds several entries; their conditions need not be identical. Equal entries are not always repeated. Records with an inconclusive call do not appear. Calls of active or inactive are those of the source. Calls come from the whole dose curve; as a rule, active = well fitted curve in the direction sought with a large enough effect; inconclusive = small, poorly fitted or top-dose-only effect, or another doubt; inactive = no such curve, though single readings can be large; an effect the other way counts as inactive or inconclusive.

Assays:
[1] = biological target: Cellular tumor antigen p53 (Homo sapiens) (UniProt P04637); assay: Primary qHTS for small molecule compounds that upregulate eGFP-tagged delta133p53alpha (in N-terminal) cells. (AID 2060322); details: NCI-H358 eGFP-delta133p53alpha fluorescence, 24 h; activation: stronger effect = higher value; note: nearly all actives have a fitted effect of over 75% in size; note: potency is the fitted concentration of half-maximal effect;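 for activation: cells pre-induced with doxycycline then dosed without doxycycline; series mostly up to about 56 µM; 0% = DMSO vehicle and 100% = reference activator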
In short: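 NCI-H358 cells pre-induced 24 h with 10 ng/ml doxycycline for eGFP-delta133p53alpha, plated dox-free and exposed 24 h at 37C to titrated compounds. Fixed, Hoechst-stained; gated GFP peak intensity by laser scanning cytometry, normalized to DMSO (0%) and 57.5 uM 5-azacytidine (100%).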

[2] = biological target: Aldehyde dehydrogenase, mitochondrial (Homo sapiens) (UniProt P05091); assay: qHTS for Inhibitors of the Aldehyde Dehydrogenase Family (ALDH2) Primary screen (AID 2061308);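 note: plate controls were vehicle for no effect and reference inhibitor for full effect; nearly all actives have a fitted effect of over 55% in size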
[3] = biological target: Retinaldehyde dehydrogenase 3 (Homo sapiens) (UniProt P47895); assay: qHTS for Inhibitors of the Aldehyde Dehydrogenase Family (ALDH1A3) Validation screen (AID 2061312); note: % is set by controls: 0 for no effect and ±100 for the full control effect; nearly all actives have a fitted effect of over 45% in size
[4] = biological target: Retinaldehyde dehydrogenase 3 (Homo sapiens) (UniProt P47895); assay: qHTS for Inhibitors of the Aldehyde Dehydrogenase Family (ALDH1A3) Primary screen (AID 2061315);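 note: plate controls were DMSO vehicle for no effect and reference inhibitor for full effect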
[5] = BET inhibitor-based combinations targeting novel dependencies in MECOM-rearranged (r) AML: OCI-AML3 cell line (AID 2202232); details: Potency: OCI-AML3 viability; note: nearly all actives have a fitted effect of over 35% in size; note: potency is the fitted concentration of half-maximal effect
In short: (§1)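 Viability of cells (500 per well) is scored by luminescent CellTiter-Glo at 48 hr post-dosing. Eleven-point titrations are normalized to DMSO and empty controls and reduced to AUC values.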

[6] = BET inhibitor-based combinations targeting novel dependencies in MECOM-rearranged (r) AML: MV-4-11 cell line (AID 2202233); note: nearly all actives have a fitted effect of over 45% in size; note: potency is the fitted concentration of half-maximal effect
In short: (§2)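 Using pin-tool transfer, drugs were added in 11 doses to cells (500/well), incubated 48 hr, and assessed with CellTiter-Glo. Z-AUC is a mean-centring transformation applied separately to each screened line.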

[7] = BET inhibitor-based combinations targeting novel dependencies in MECOM-rearranged (r) AML: UCSD-AML1 cell line (AID 2202235); note: nearly all actives have a fitted effect of over 40% in size; note: potency is the fitted concentration of half-maximal effect
In short: as §2

[8] = BET inhibitor-based combinations targeting novel dependencies in MECOM-rearranged (r) AML: AML-191 cell line (AID 2202236; note: nearly all actives have a fitted effect of over 35% in size; note: potency is the fitted concentration of half-maximal effect)
In short: as §1

[9] = BET inhibitor-based combinations targeting novel dependencies in MECOM-rearranged (r) AML: AML-194 cell line (AID 2202237;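 note: plate controls were vehicle wells for no effect and wells without cells for full effect; nearly all actives have a fitted effect of over 40% in size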)
In short: as §1

[10] = BET inhibitor-based combinations targeting novel dependencies in MECOM-rearranged (r) AML: SET-2 cell line (AID 2202231); details: SET-2 AML cells viability, CellTiter-Glo luminescence, 48 h; viability: stronger effect = lower value, concentration not given here; note: nearly all actives have a fitted effect of over 35% in size; note: potency is the fitted concentration of half-maximal effect;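 for viability: plate controls were DMSO treated cells for no effect and wells without cells for full effect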
In short: as §1

[11] = BET inhibitor-based combinations targeting novel dependencies in MECOM-rearranged (r) AML: HNT-34 cell line (AID 2202234);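 note: plate controls were vehicle wells for no effect and cell-free wells for full effect; nearly all actives have a fitted effect of over 35% in size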
In short: as §2

Sequence of Cellular tumor antigen p53 (Homo sapiens) (P04637 whole entry, looked up): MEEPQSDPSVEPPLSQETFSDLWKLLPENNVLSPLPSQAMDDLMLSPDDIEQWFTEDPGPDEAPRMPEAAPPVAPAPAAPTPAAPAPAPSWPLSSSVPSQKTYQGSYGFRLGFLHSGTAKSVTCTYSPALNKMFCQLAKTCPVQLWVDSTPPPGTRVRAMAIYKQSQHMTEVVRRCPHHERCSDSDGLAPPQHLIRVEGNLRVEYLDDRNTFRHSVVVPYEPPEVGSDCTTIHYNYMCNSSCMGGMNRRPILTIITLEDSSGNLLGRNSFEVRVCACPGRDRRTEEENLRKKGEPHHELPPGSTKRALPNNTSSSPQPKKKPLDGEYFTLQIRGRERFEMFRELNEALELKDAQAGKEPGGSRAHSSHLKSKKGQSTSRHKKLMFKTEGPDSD

Cn1ncnc1COc1nn2c(-c3c(F)cccc3F)nnc2cc1C1CCC1
inactive: activation [1] -7.16% | Potency [2] | Potency [3] | Potency [4]

c1ccc(C2(c3ccccc3)OC[C@@H]([C@H]3CCCCN3)O2)cc1
inactive: activation [1] 2.86% | Potency [2] | Potency [3] | Potency [4]

CCc1c(C(=O)C(N)=O)c2c(OCC(=O)O)cccc2n1Cc1ccccc1
inactive: activation [1] -24.6% and -2.39% | Potency [2] | Potency [3] | Potency [4] | Potency [5] | Potency [6] | Potency [7] | Potency [8] | Potency [9]

CC(C)[C@H](NC(=O)c1nn(Cc2ccc(F)cc2)c2ccccc12)C(N)=O
inactive: activation [1] -6.68% | Potency [2] | Potency [4]

Cc1sc2c(c1C)C(c1ccc(Cl)cc1)=NC(CC(=O)Nc1ccc(O)cc1)c1nnc(C)n1-2 (centres undefined)
inactive: activation [1] -21.2% | Potency [2] | Potency [3] | Potency [4]
active: Potency [10] 1320 nM | Potency [5] 263 nM | Potency [6] 296 nM | Potency [7] 742 nM

COc1ccc2c3c([nH]c2c1)C(C=C(C)C)N1C(=O)C2CCCN2C(=O)C1C3 (centres undefined)
inactive: activation [1] -3.82% | Potency [2] | Potency [4]

CO/C1=C\C(C)=C\[C@@H](C)[C@@H](O)[C@@H](C)C/C(C)=C/C=C/[C@H](OC)[C@@H]([C@@H](C)[C@@H](O)[C@H](C)[C@@]2(O)C[C@@H](O)[C@H](C)[C@@H](C(C)C)O2)OC1=O
inactive: activation [1] 13% | Potency [2] | Potency [4]

CCN(CC)C(=O)c1ccc(C2=CC3(CCNCC3)Oc3cccc(O)c32)cc1
inactive: activation [1] -5.25% | Potency [2] | Potency [3] | Potency [4] | viability [10] 99.6% | Potency [5] | Potency [6] | Potency [7] | Potency [8] | Potency [9]

O=C(N[C@H]1N=C(c2ccccc2F)c2cccc3c2N(CC3)C1=O)c1cc2ccccc2[nH]1
inactive: activation [1] 6.33% | Potency [2] | Potency [4]

CCNC(=O)CC1N=C(c2ccc(Cl)cc2)c2cc(OC)ccc2-n2c(C)nnc21 (centres undefined)
active: Potency [7] 9340 nM | Potency [8] 13200 nM
inactive: activation [1] -24.1% and -15% and -22.4% | Potency [2] | Potency [3] | Potency [4]

O=c1[nH]c2ccc(Cl)cc2c(N[C@@H]2CN3CCC2CC3)c1-c1nc2ccccc2[nH]1
inactive: Potency [2] | Potency [3] | Potency [4]
active: Potency [1] 17.2 µM and 2.69 µM | Potency [10] 332 nM | Potency [5] 417 nM | Potency [6] 74.2 nM | Potency [7] 417 nM | Potency [8] 417 nM

CC(=O)Nc1ccc(OC[C@](C)(O)C(=O)Nc2ccc([N+](=O)[O-])c(C(F)(F)F)c2)cc1
inactive: activation [1] 44.3% and 23.4% | Potency [2] | Potency [3] | Potency [4] | Potency [5] | Potency [11] | Potency [7] | Potency [8] | Potency [9]

C/C=C(\C)C(=O)OC1C(C)OC(OC2C(C)OC(OC3CCC4(C)C(=CCC5C4CCC4(C)C(C(C)OC6OC(COC7OC(CO)C(O)C(O)C7O)C(O)C(O)C6O)CCC54O)C3)CC2OC)C(O)C1OC (centres undefined)
inactive: activation [1] 0.763% | Potency [2] | Potency [4]

C[C@H](CCC(=O)O)C[C@H](C)C[C@H](C)C(=O)/C=C(\O)[C@H](C)C[C@H](C)C/C=C/[C@@H](C)[C@@H](O)[C@@H](C)[C@@H](O)C[C@@H]1CC[C@@](C)([C@H]2CC[C@@](C)([C@@H](C)O)O2)O1
inactive: activation [1] -6.33% | Potency [2] | Potency [4]

CC1(C)C(=O)N(c2ccc(C#N)c(C(F)(F)F)c2)C(=S)N1c1ccc(C(N)=O)c(F)c1
inactive: activation [1] 1.43% | Potency [2] | Potency [3] | Potency [4]

Cc1sc2c(c1C)C(c1ccc(Cl)cc1)=N[C@@H](CC(N)=O)c1nnc(C)n1-2
active: Potency [10] 372 nM | Potency [5] 105 nM | Potency [6] 83.3 nM | Potency [8] 209 nM
inactive: activation [1] 10% | Potency [2] | Potency [3] | Potency [4]

O=C(O)c1ccnc2cc(C(OCCN3CCCCC3)c3ccccc3Cl)[nH]c12 (centres undefined)
inactive: activation [1] -17% | Potency [2] | Potency [4]

O=C1C=CC[C@@H]2[C@H]3CCCN4CCC[C@@H](CN12)[C@@H]34
inactive: activation [1] -8.56% and -6.68% | Potency [2] | Potency [3] | Potency [4] | viability [10] 108% | Potency [5] | Potency [6] | Potency [8]

CC1=CC(=O)[C@@H](O)[C@]2(C)C3[C@@H](O)[C@@H]4OC(=O)[C@@H]([C@H]4C)[C@]3(C)C(=O)C[C@@H]12 (some centres undefined)
active: Potency [1] 16.6 µM
inactive: Potency [2] | Potency [4]

CCCCC1C(=O)NC(=O)N(C2CCCCC2)C1=O (centres undefined)
inactive: activation [1] 17% | Potency [2] | Potency [4]

CC(=O)N(C)c1cccc(-c2ccnc3c(C(=O)c4cccs4)cnn23)c1
inactive: activation [1] -3.13% and 5.73% | Potency [2] | Potency [3] | Potency [4]

CC(=O)N1N=C(c2ccc(N)cc2)c2cc3c(cc2C[C@H]1C)OCO3
inactive: activation [1] -0.955% | Potency [2] | Potency [3] | Potency [4] | viability [10] 93.4% | Potency [6] | Potency [11] | Potency [7] | Potency [8]
